PubChem BioAssay AID435000 (NMMLSC, 2010)
The list shows a part of the results. A number with no mark means an inactive call.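 Rule for the calls: active = fluorescence response below 15%; inactive = the rest.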

Assay: yeast superoxide dye artefact check – S. cerevisiae BY4741, flow cytometry, artefact control for yeast caloric restriction mimetic project (AID 435000);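 note: percent of the mean fluorescence averaged over all compound wells on the plate; lower means stronger quenching of DHE signal or ROS scavenging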
Conditions: S. cerevisiae BY4741, DHE fluorescence, at 10 µM, stronger effect = lower value

SMILES | fluorescence response [%]
C[C@]12CCC3C(CC[C@H]4C[C@@H](O)CC[C@]34C)C1C[C@@H](O)[C@H]2O (some centres not stated) | 99
CN1CCN(C(=S)SCC(=O)Nc2ccc(Cl)cc2C(=O)c2ccccc2)CC1 | 104
